Experimental data reported in PubChem BioAssay AID1441 (NMMLSC, 2008).
About 830 (0.38%) of roughly 220,000 compounds were called active. The sample holds actives, similar compounds and a random draw of the others, so the mix is not that of the screen. A number with no mark means an inactive call. No rule for the calls is given here.

biological target: Regulator of G-protein signaling 16 (Homo sapiens) + Guanine nucleotide-binding protein G(o) subunit alpha (Homo sapiens) (UniProt O15492+P09471); assay: modulators of RGS16 binding to Galphao, primary screen, biochemical, human proteins, multiplexed bead flow cytometry (AID 1441); conditions: bead-based flow cytometry RGS16-Galphao binding, fluorescence; at 10 µM; actives lie on both sides;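 also: Galphao activated by GDP with aluminum fluoride before binding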
Sequence (O15492 whole entry, looked up): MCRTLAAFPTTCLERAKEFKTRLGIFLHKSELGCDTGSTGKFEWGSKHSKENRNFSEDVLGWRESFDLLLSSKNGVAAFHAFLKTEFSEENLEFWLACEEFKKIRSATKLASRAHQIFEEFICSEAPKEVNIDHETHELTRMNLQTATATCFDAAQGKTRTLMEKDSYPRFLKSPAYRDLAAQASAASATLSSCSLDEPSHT
Sequence (P09471 whole entry, looked up): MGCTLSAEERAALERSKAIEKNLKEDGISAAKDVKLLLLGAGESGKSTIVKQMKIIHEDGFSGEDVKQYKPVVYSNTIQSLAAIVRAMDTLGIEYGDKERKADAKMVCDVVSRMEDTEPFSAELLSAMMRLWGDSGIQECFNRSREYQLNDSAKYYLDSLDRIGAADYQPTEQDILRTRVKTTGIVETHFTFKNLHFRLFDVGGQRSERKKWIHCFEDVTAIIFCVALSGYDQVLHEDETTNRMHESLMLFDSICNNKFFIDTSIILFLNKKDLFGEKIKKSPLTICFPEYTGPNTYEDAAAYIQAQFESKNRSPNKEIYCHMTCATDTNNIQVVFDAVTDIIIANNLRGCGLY

Structure (SMILES) | binding response (% of control)
CCCn1cc(SCC(N)=O)c2ccccc21 | 85.2%
COC(=O)c1ccccc1OCC(=O)N1CCN(c2ccc(Cl)cc2)CC1 | 461% [activator] (active)
CCCn1nnnc1NC(=O)COc1ccc(Cl)cc1C | 2.27% (active)
CC(=O)Nc1ccc(/C=N/Nc2ccc(C(=O)c3c(C)cc4ccccn34)cc2[N+](=O)[O-])cc1 | 89.3%
COc1cc(C(=O)Nc2cc(C(F)(F)F)ccc2-n2cncn2)cc(OC)c1OC | 98.2%
CCOc1c(Nc2cccc(Cl)c2)c(=O)c1=O | 119%
O=C(O)Cc1sc(-c2ccc(C(=O)O)cc2)nc1-c1ccccc1 | 99.1%
COc1ccc(Br)cc1/C=N/Nc1ccc(Cl)c(C(=O)O)c1 | 103%
CN1C=CC=C/C1=C1\SC(=S)N(Cc2ccccc2)C1=O | 100%
CCN1CCN(C(=O)/C=C\C(=O)O)CC1 | 101%
Cc1ccc(N2C(=O)C3C(c4ccccc4)(C2=O)C3(c2ccccc2)c2ccccc2)cc1 (centres undefined) | 13.2% (active)
Nc1c(N(CCO)C(=O)C2CCCCC2)c(=O)[nH]c(=O)n1Cc1ccccc1 | 86.5%
CN(C)CCNC(=O)/C(=C/c1cccc([N+](=O)[O-])c1)NC(=O)c1ccccc1 | 219% [activator] (active)
Nc1ccccc1C(=O)NC1CCCCNC1=O (centres undefined) | 95.3%
CC(=O)Nc1ccc(OCCC[n+]2cccc(C(=O)[O-])c2)cc1 | 97.8%
O=C(Nc1nc2c(F)cc(F)cc2s1)C1COc2ccccc2O1 (centres undefined) | 99.5%
O=C(CN1CCCCC1)N1c2ccccc2Sc2ccc(C(F)(F)F)cc21 | -6.83% (active)
Cc1cccc(CN2CCN(Cc3cnn(-c4ccccc4F)c3)CC2CCO)n1 (centres undefined) | 101%
COc1ccc(-c2nn(-c3ccccc3)cc2C(=O)Nc2nccs2)cc1OC | 24.6% (active)
O=C(CSc1nnc(-c2cccs2)n1Cc1ccccc1)N1CCc2ccccc2C1 | 101%
O=C(O)C#Cc1cccc2ccccc12 | 103%
O=C(Cn1cnc2cc([N+](=O)[O-])ccc2c1=O)NC(=O)NCc1ccccc1 | 112%
COc1ccccc1-n1cn[nH]c1=S | 102%
COc1ccccc1C1CCN(C(=S)Nc2ccc(Br)cc2)CC1 | 98%

Structure (SMILES) | binding response (% of control)
NS(=O)(=O)c1cccc(NC(=O)CSc2nc3ccccc3n2-c2ccccc2)c1 | 105%
O=C(COC(=O)/C=C/c1ccc2c(c1)OCO2)NC1CCS(=O)(=O)C1 (centres undefined) | 98.5%
CC(=O)N(CN1C(=O)C2C3C=CC(C3)C2C1=O)c1cccc(Cl)c1 (centres undefined) | 104%
C=CCn1c(Cn2nnc3ccccc32)nnc1SCC(=O)N/N=C/c1cc(Br)cc(OC)c1O | -35.2% (active)
CCC(C)(C)NC(=O)C(c1cccc(OC)c1OC)N(CC(C)C)C(=O)CCC(=O)Nc1cc(C)on1 (centres undefined) | 105%
Cc1ccc(NC(=O)NCC(c2cccnc2)N2CCOCC2)cc1 (centres undefined) | 105%
O=C(NNC(=S)NC1CCCCC1)c1ccccc1Cl | 99.1%
O=[N+]([O-])C(=c1ccc2c(c1)N1C3=C(CCCC3)CC3CCCCC31N=2)[N+](=O)[O-] (centres undefined) | 20.9% (active)
Cc1ccc(Cn2c(SCC(=O)N/N=C/c3ccccc3OCC(=O)O)nc3ccccc32)cc1 | 99.5%
CC1(C)C=C2[C@H]3CC[C@@H]4[C@@]5(C)CCC(=O)C(C)(C)[C@@H]5CC[C@@]4(C)[C@]3(C)CC[C@@]2(C(=O)O)CC1 | 267% [activator] (active)
COc1cccc(C(=O)NNC(=O)c2ccccc2Br)c1 | 105%
COc1ccc2c(c1)C(=C(C#N)C#N)C(=O)N2CCc1ccccc1 | 113%
Nc1ccc(OCC(O)C[n+]2ccc(CCS(=O)(=O)[O-])cc2)cc1 (centres undefined) | 97.6%
CSc1sc(C(=O)NNC(=O)c2ccc(Cl)cc2)c2c1C=CCC2 | 92.2%
CC(C)(C)C1CCC(=NNC(=O)c2cc(-c3ccccc3)n[nH]2)CC1 (centres undefined) | 85.9%
COc1ccccc1-n1c(-c2cc(-c3ccco3)[nH]n2)n[nH]c1=S | -1.14% (active)
CCOC(=O)C1Sc2[nH]c(=O)sc2C(c2ccc(Cl)cc2)C1C(=O)OCC (centres undefined) | -39.2% (active)
CCOC(=O)C1C(c2ccc(Cl)cc2)NC(=S)NC1(O)C(F)(F)F (centres undefined) | 102%
COc1ccc(CCNC(=O)C(=O)Nc2ccc3nc4n(c(=O)c3c2)CCCCC4)cc1OC | 105%
CCOc1ccc(NC(=O)CSc2nc3ccccc3c(=O)n2Cc2cccs2)cc1 | -1.24% (active)
COc1cc(C2/C(=C(\O)c3ccc4c(c3)CC(C)O4)C(=O)C(=O)N2Cc2ccco2)ccc1O (centres undefined) | -10.7% (active)
CC(NC(=O)C1CCC(CNc2c(N3CCOCC3)c(=O)c2=O)CC1)c1ccccc1 (centres undefined) | 99.6%
Nc1ccc(C(=O)OCC(=O)NC2CCCc3ccccc32)cc1[N+](=O)[O-] (centres undefined) | 98.8%
C/C=C/C(=O)OCC(=O)Nc1ccc(F)cc1Cl | 104%

Structure (SMILES) | binding response (% of control)
Cc1ccc(OC(=O)c2c(C)nn(-c3ccccc3)c2C)cc1 | 96.3%
NC(=S)Nc1c(Cl)cccc1Cl | 98.9%
O=C(O)c1ccccc1C(=O)Nc1ccccc1[N+](=O)[O-] | 96.6%
COc1ccc(-n2c(SCC(=O)OC(C)C)nnc2-c2ccccn2)cc1 | 242% [activator] (active)
N#Cc1c(N2CCCCC2)nc(N)c2c(N)nc(SCC(=O)O)cc12 | 114%
CC(=O)NCCn1c(SCC(=O)Nc2ccc(C)cc2)nc2ccccc2c1=O | 197%
Cn1c(=O)c2c(nc(SCC(=O)Nc3ccccc3N3CCCCC3)n2C)n(C)c1=O | 117%
C/C(=N\NS(=O)(=O)c1ccc(Br)cc1)c1cccs1 | -881% (active)
CCOc1ccccc1NC(=O)c1cc(S(=O)(=O)N2CCC3(CC2)OCCO3)ccc1F | 4.15% (active)
O=C(NCc1ccccc1)c1ccc(CNc2c(N3CCCC3)c(=O)c2=O)cc1 | 102%
CC(=O)c1sc(NC(=O)C2=NN(c3ccccc3)C(=O)CC2)nc1C | 102%
Cc1cc(F)ccc1S(=O)(=O)Nc1ncnc2scc(-c3ccc(F)cc3)c12 | 95.8%
Clc1ccc2nc(CSc3ccccc3)cn2c1 | 169%
Cc1ccc(SCC2=NNC(=O)C2)cc1 | 110%
CC(C)c1nc(CNC(=O)CC2C(=O)NCCN2Cc2ccoc2)cs1 (centres undefined) | 105%
Cc1ccc(N(CC(O)CN2CCCC2)S(=O)(=O)c2ccccc2)cc1 (centres undefined) | 100%
CCCC(=O)n1nc(-c2ccccc2)nc1N | 14.9% (active)
CC(=O)Nc1cccc(-c2nc3ccccc3s2)c1C | 108%
O=C(Cn1ncc(N2CCCC2)c(Br)c1=O)c1ccc(Cl)cc1 | 103%
COc1ccc(Cl)cc1C(=O)NNC(=O)c1nc2nc(C)cc(C)n2n1 | 95.3%
CC1Cc2ccccc2N1CC(=O)Nc1ccc(S(N)(=O)=O)cc1 (centres undefined) | 93.2%
Cc1cc(C)cc(C(=O)N2CCN=C2SCc2ccc([N+](=O)[O-])cc2)c1 | 96.2%
CC(C)CC(=O)NC(=S)Nc1cc(C(=O)O)ccc1Cl | 103%
Cc1cc(C)cc(N(C(C)C(=O)Nc2c(C)n(C)n(-c3ccccc3)c2=O)S(C)(=O)=O)c1 (centres undefined) | 109%

Structure (SMILES) | binding response (% of control)
COc1ccc(CNC(=O)C2CCC(CNc3c(N4CCOCC4)c(=O)c3=O)CC2)cc1 (centres undefined) | 104%
COP1(=O)C[C@@H](O)[C@@H](O)[C@@H](COCc2ccccc2)O1 (some centres undefined) | 103%
CC(C)=C1SC(N2CCN(c3ccc(C)c(Cl)c3)CC2)=NC1=O | 99.9%
CCCC[C@@H]1CN=C(N)N1CCc1cc(C(F)(F)F)cc(C(F)(F)F)c1 | 100%
COc1ccc(-c2nn(-c3ccccc3)cc2/C=N/Nc2ccccn2)cc1OC | 112%
O=C(CCNc1n[nH]c(=O)[nH]c1=O)N/N=C\c1ccc(Br)cc1 | 100%
Oc1ccc2ccccc2c1N=Nc1nccs1 | 99.9%
Cc1ccc(-n2c(Cc3cccs3)nnc2SCC(=O)OC(C)C)cc1 | 103%
CN(c1ccccc1)c1ccc(/C=c2\s/c(=C(/C#N)C(=O)C(C)(C)C)n(Cc3ccco3)c2=O)cc1 | 551% [activator] (active)
Cc1cc(NC(=O)COc2ccc(Cl)cc2Cl)n(CCC#N)n1 | 93.4%
NCCCCCC(=O)N/N=C/c1ccc2nccnc2c1 | 105%
S=c1[nH]nc(-c2cc(-c3ccccc3)n[nH]2)n1/N=C/c1c2ccccc2cc2ccccc12 | 97.7%
Cc1ccc(S(=O)(=O)c2c(N)n(C)c3nc4ccccc4nc23)cc1 | 101%
CCOC(=O)N1CCN(C(=O)COc2ccc(Cl)cc2C)CC1 | 97.8%
O=C1CCC(=O)N(O)CCCCCNC(=O)CCC(=O)N(O)CCCCCNC(=O)CCC(=O)N(O)CCCCCN1 | 40.8%
O=C(NCCc1c[nH]c2ccc(Cl)cc12)c1ccc([N+](=O)[O-])cc1 | 112%
COc1ccc(-c2nn(-c3ccccc3)cc2C(=O)Nc2nc(CC(C)=O)ns2)cc1 | 95.8%
COc1ccc(CCNC(=O)c2ccc(CS(=O)(=O)c3ccc(Br)cc3)o2)cc1OC | 107%
O=C(NCc1ccc(F)cc1)C1CCC(CNc2c(N3CCOCC3)c(=O)c2=O)CC1 (centres undefined) | 3.97% (active)
C=CCNC(=O)/C(=C\c1cccc([N+](=O)[O-])c1)NC(=O)c1ccccc1 | 98%
COc1ccc(C2CC(c3ccccc3)Nc3ncnn32)cc1 (centres undefined) | 103%
CN(C)CCOc1cccc(Br)c1 | 103%
